This is part of a sample that, as a whole, favours compounds with a hit. Of some 83,000 tested, about 20% had one in any assay.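 Single-concentration screen, 48 h exposure, 96-well plates. Endpoint: percent growth. Below 10 = active.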 Calls of active or inactive are those of the source.
Experiments:
Experiment in all cases: NCI-60 one-dose screen, 48 h (100 = growth as untreated, 0 = no growth, -100 = all killed)
Conditions in all cases: 10 µM
[1] = tested on: NCI-H23 lung
[2] = tested on: NCI-H226 lung
[3] = tested on: HOP-62 NSCLC
[4] = tested on: NCI-H460 lung
[5] = tested on: NCI-H522 lung
[6] = tested on: A549/ATCC NSCLC
[7] = tested on: 786-0 renal
[8] = tested on: COLO 205 colon
[9] = tested on: DU-145 prostate
[10] = tested on: K-562 leukemia
[11] = tested on: MDA-MB-231 breast
[12] = tested on: RXF 393 renal
[13] = tested on: SF-268 CNS
[14] = tested on: SF-295 CNS
[15] = tested on: SF-539 CNS
[16] = tested on: UACC-257 melanoma
[17] = tested on: M14 melanoma
[18] = tested on: MALME-3M melanoma
[19] = tested on: HOP-92 NSCLC

Measured: growth

N#Cc1cnn(C(=O)c2nn(-c3ccc(Cl)cc3)cc2O)c1N
active: [1] 9.65% | [4] 3.09% | [5] -13.7% | [8] -23.4% | [10] -17.5% | [14] -25.6%
inactive: [2] 18.4% | [3] 19.2% | [6] 15.1% | [7] 17.3% | [9] 34.9% | [11] 38.5% | [12] 39.3% | [13] 29.5% | [15] 12.8% | [16] 19% | [17] 24.3%

Nc1ccc(CC[C@H]2CCC/C=C/[C@@H]3C[C@H](O)C[C@H]3[C@H](O)/C=C/C(=O)O2)cc1
active: [1] -22.7% | [2] 5.2% | [5] -46.6% | [18] -14% | [11] -80.5% | [12] -36.3% | [16] 4.74% | [17] 3.35%
inactive: [3] 14.2% | [4] 10.5% | [6] 11.9% | [9] 16.2% | [10] 11.4% | [13] 10.2% | [14] 13% | [15] 25.3%

CC(=O)Nc1ccc(S(=O)(=O)N/N=C(\C)c2ccc(C)cc2C)cc1
inactive: [1] 105% | [2] 107% | [3] 100% | [4] 106% | [5] 91.1% | [6] 99.9% | [7] 105% | [8] 103% | [9] 112% | [10] 94.9% | [11] 113% | [12] 129% | [13] 104% | [15] 98.3% | [16] 95.1% | [17] 106%

COc1cc(-c2nn(-c3cccc(NC(=O)CCN4CCN(c5ccccc5)CC4)c3)cc2-c2ccncc2)ccc1Cl
active: [19] 4.23% | [7] 2.45% | [8] -36.9% | [11] 7.1% | [12] -0.267%
inactive: [1] 24.5% | [2] 47.6% | [3] 34.2% | [5] 10.1% | [6] 15.9% | [9] 30.8% | [10] 11.3% | [18] 38% | [13] 30% | [14] 13.4% | [15] 30.2% | [16] 29.1% | [17] 10.8%

Nc1ncc(-c2cnn(C3CCNCC3)c2)cc1-c1nc2ccccc2o1
inactive: [1] 20.2% | [2] 15.8% | [3] 24.3% | [5] 19.7% | [7] 19.5% | [9] 15.2% | [11] 27.1% | [14] 94.5%
active: [4] -0.928% | [6] 7.74% | [8] -73.7% | [10] -60% | [12] -29.5% | [13] -0.542% | [15] -33.8% | [16] -82% | [17] -88.7%

S=C1N(c2ccccc2)CN(C2CCCCC2)CN1c1ccccc1
active: [5] -29.7% | [16] 2.41%
inactive: [1] 100% | [2] 98.7% | [3] 99.9% | [4] 105% | [6] 45.5% | [7] 100% | [8] 112% | [9] 107% | [10] 101% | [11] 98.2% | [12] 109% | [13] 118% | [15] 88.1% | [17] 100%

c1ccc(CSc2ncccc2-c2nnc(SCCN3CCOCC3)o2)cc1
inactive: [1] 104% | [2] 114% | [3] 116% | [4] 122% | [5] 105% | [6] 112% | [9] 112% | [10] 117% | [18] 111% | [11] 114% | [12] 123% | [13] 107% | [14] 106% | [15] 132% | [16] 147% | [17] 108%

CN(C)CCC1(c2ccccc2)CCN(C)C1=O (stereo not given)
inactive: [1] 103% | [2] 95.7% | [3] 96.9% | [19] 123% | [5] 86.4% | [6] 105% | [7] 109% | [8] 105% | [9] 107% | [10] 95.2% | [18] 94.8% | [11] 114% | [12] 96.1% | [13] 99.9% | [14] 104% | [15] 103% | [16] 104% | [17] 108%

NC1=CC(=O)C(=O)c2cccnc21
inactive: [1] 18.7% | [2] 82.4% | [3] 80.2% | [19] 149% | [5] 59.8% | [6] 43.9% | [7] 99.7% | [8] 98.7% | [9] 28.3% | [10] 88.4% | [11] 83.9% | [12] 83.5% | [13] 90.4% | [14] 77.3% | [15] 101% | [16] 64.4% | [17] 32.1%
active: [18] -0.873%

O=C1c2ccccc2C(=O)c2c1ccc(C(Br)Br)c2[N+](=O)[O-]
active: [1] 4.98% | [2] -1.88% | [10] -7.68% | [18] -17.5% | [11] -21.4%
inactive: [3] 78.4% | [4] 75.2% | [5] 64.1% | [6] 94.6% | [7] 21.1% | [9] 59.4% | [12] 48.6% | [13] 19.1% | [14] 92.8% | [15] 90.2% | [16] 95.2% | [17] 36.6%

O=C1C=C(Nc2cccc(Br)c2)c2ccccc2C1=O
inactive: [1] 41.1% | [2] 91.3% | [3] 41.9% | [4] 12.7% | [5] 27.3% | [6] 16.7% | [7] 60.2% | [8] 104% | [9] 22.4% | [10] 21.4% | [18] 47.2% | [11] 54.6% | [12] 31.8% | [13] 58% | [15] 15% | [16] 79.4% | [17] 14.4%

O=c1c(Br)ccc(Br)cc1Br
inactive: [2] 97.5% | [3] 15.2% | [4] 36.1% | [13] 14.3% | [14] 46.7% | [15] 15%
active: [1] -51.8% | [7] -29.3% | [8] -70.6% | [9] -72.3% | [10] -11.6% | [11] -3.63% | [12] -89.5% | [17] -70.2%

COc1ccc2c(c1)C(=O)/C(=C/c1ncc([N+](=O)[O-])n1C)O2
active: [1] -5.43% | [2] -24.6% | [3] -27% | [4] -42.6% | [5] -51.5% | [7] -26.3% | [8] -47.5% | [9] -13.6% | [10] 1.52% | [18] -56.2% | [11] -18.1% | [12] -54.4% | [13] -39.7% | [14] -18.4% | [15] -29.4% | [16] -43.9% | [17] -37.7%

CCOC(=O)N/N=C/c1ccc(OC)c(OC)c1
inactive: [1] 113% | [2] 97.9% | [3] 112% | [4] 102% | [6] 102% | [7] 104% | [8] 117% | [9] 118% | [10] 99.9% | [18] 132% | [11] 106% | [12] 101% | [13] 127% | [14] 101% | [15] 112% | [16] 106% | [17] 113%

O=C(c1ccccc1)N(C(=O)c1ccccc1)N1CCCC1
inactive: [1] 96.4% | [2] 92.7% | [3] 104% | [4] 106% | [7] 110% | [8] 110% | [9] 113% | [10] 101% | [11] 117% | [12] 110% | [13] 98.7% | [14] 104% | [15] 99.9% | [17] 102%

Oc1ccc(-c2[nH]c3ccccc3c2-c2nc3ccccc3o2)cc1
inactive: [1] 77.8% | [2] 78.5% | [3] 67.9% | [19] 67.8% | [5] 60.9% | [6] 58% | [7] 75% | [8] 59.1% | [9] 78.6% | [10] 19.2% | [18] 65% | [11] 48.7% | [12] 91.6% | [13] 69.8% | [14] 72.1% | [15] 82.7% | [16] 112% | [17] 25.1%

CCCN(CCC)C(=O)[C@H](CC)[C@@H]1CC[C@@H](C)[C@@H]([C@H](C)[C@@H](O)[C@@H](C)C(=O)[C@H](CC)C2O[C@]3(C=C[C@@H](O)[C@]4(CC[C@@](C)([C@H]5CC[C@](O)(CC)[C@H](C)O5)O4)O3)[C@H](C)C[C@@H]2C)O1 (stereo not given in full)
inactive: [3] 14.2% | [7] 15.8% | [9] 31.5% | [10] 10.4% | [13] 24.5% | [17] 13.9%
active: [1] -9.41% | [2] -2.4% | [4] 1.15% | [5] -11.1% | [8] -64.2% | [18] -13.3% | [11] -40.3% | [12] -6.32% | [14] -5.79% | [15] 8.44% | [16] 8.4%

COc1nc2c(c(=O)n1C)CN(c1ccccc1)C(=O)C(C)N2 (stereo not given)
inactive: [1] 95.7% | [2] 95.6% | [3] 88.1% | [4] 104% | [5] 84.6% | [6] 99.2% | [7] 97.5% | [8] 115% | [9] 114% | [10] 101% | [11] 98.3% | [12] 95.2% | [13] 97.1% | [14] 105% | [15] 96.1% | [16] 93.5% | [17] 95.3%
